The record followed here is PubChem BioAssay (NCATS).

A number with no mark means an inactive call. Records with an inconclusive call do not appear. Active and inactive are the calls of the source. Unless noted, the call rests on the fitted dose curve; in most records, active means well fitted curve in the direction sought with a large enough effect; inconclusive means small, poorly fitted or top-dose-only effect, or another doubt; inactive means no such curve, though single readings can be large; an effect the other way counts as inactive or inconclusive.

The target in assay [1] is Lysosomal acid glucosylceramidase (Homo sapiens) (UniProt P04062). The experiment in a line: Glucocerebrosidase-p2 (AID 348; in the data active means potency below about 10 µM; further: potency means the concentration at half of the fitted maximal effect). Conditions: purified GBA, blue fluorogenic substrate, 40 min. The procedure, abridged: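 Normal human glucocerebrosidase (0.2 nM) with blue fluorogenic substrate (80 uM final) in citrate/phosphate pH 5.9 with 10mM sodium taurocholate, 0.01% tween-20; 40 min RT, NaOH/glycine stop; fluorescence Ex 365/Em 440; AC50 from a titration from 0.6 nM upwards.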
Sequence of Lysosomal acid glucosylceramidase (Homo sapiens) (P04062 whole entry, looked up): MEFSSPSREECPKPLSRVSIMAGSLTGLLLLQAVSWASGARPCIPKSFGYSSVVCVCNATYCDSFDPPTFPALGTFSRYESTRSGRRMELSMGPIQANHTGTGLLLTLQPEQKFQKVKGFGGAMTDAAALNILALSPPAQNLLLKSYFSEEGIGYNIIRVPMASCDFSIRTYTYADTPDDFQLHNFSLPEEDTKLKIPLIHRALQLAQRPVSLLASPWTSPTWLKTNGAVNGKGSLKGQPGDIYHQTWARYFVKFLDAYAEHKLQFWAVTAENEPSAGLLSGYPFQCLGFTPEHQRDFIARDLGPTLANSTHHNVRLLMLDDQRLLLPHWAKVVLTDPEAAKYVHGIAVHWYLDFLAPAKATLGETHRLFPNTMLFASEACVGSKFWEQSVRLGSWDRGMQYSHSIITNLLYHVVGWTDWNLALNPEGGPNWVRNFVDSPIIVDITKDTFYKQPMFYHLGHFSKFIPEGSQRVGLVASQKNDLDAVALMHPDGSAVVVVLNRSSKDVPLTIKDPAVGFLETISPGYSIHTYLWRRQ

Assay [2] can be described thus: AP1 Signaling Pathway (AID 357; active means well fitted curve in either direction with a large enough effect, not every such curve was filed as active;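 further: ME-180 reporter cells stimulated with EGF at its EC50 level; on the % scale 0 is the no-effect control and ±100 the full control effect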). Conditions: ME-180 AP-1-bla reporter, EGF-induced, beta-lactamase ratio, 5 h; at 7.69 µM (top of the series) unless noted. The procedure, abridged: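 AP-1-bla ME-180 cells, Opti-MEM + 0.5% dialyzed FBS, plated overnight 37 °C. Cpd titration + EC50 EGF, 5 h 37 °C. CCF4 2.5 h RT; ex 405, em 460/530 ratio → %activity, AC50.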
The target in assay [3] is Cytochrome P450 1A2 (Homo sapiens) (UniProt P05177). In words: p450-cyp1a2 (AID 410; calls by dose curve; further: potency means the concentration at half of the fitted maximal effect). The settings on record: recombinant CYP1A2, luciferin-ME demethylation, luminescence; series mostly up to 57 µM. Put shortly: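 O-Demethylation of luciferin 6' methyl ether by human CYP1A2 is monitored as luciferase luminescence. Substrate sits at Km (100uM); enzyme is 20nM. Values are scaled to 57 uM furafylline as maximal inhibition.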
Sequence of Cytochrome P450 1A2 (Homo sapiens) (P05177 whole entry, looked up): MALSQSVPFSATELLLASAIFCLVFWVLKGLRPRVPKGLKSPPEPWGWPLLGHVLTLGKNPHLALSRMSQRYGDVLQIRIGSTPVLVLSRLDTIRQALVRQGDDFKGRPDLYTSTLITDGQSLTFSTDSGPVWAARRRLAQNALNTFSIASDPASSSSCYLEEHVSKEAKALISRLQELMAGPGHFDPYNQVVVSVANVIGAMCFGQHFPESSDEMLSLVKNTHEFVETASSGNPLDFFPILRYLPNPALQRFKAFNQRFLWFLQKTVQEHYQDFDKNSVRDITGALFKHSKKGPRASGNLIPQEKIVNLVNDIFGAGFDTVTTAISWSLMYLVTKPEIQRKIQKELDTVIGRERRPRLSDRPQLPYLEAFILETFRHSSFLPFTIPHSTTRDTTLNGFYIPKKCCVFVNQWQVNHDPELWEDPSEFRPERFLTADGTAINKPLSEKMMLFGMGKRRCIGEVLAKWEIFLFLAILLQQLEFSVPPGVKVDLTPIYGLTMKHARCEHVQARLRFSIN

A short description of assay [4]: NFAT Signaling Pathway (AID 444; active means well fitted curve in either direction with a large enough effect, not every such curve was filed as active;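 further: carbachol stimulus at about its EC50 of 1 µM final; on the % scale 0 is the no-effect control and ±100 the full control effect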). Conditions: Jurkat NFAT-bla M1, carbachol, beta-lactamase ratio, 5 h; at 7.69 µM (top of the series) unless noted. Put shortly: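 Read-out: CCF4 FRET ratio (460 nm/530 nm) after 1 h RT dye loading, used for %activity and AC50 from titration series. Cells: Jurkat NFAT-β-lactamase/M1 line, treated with compound plus 1 uM carbachol for 5 h, 37 °C.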

Assay [5] in a line: Stat Signaling Pathway (AID 446; active means well fitted curve in either direction with a large enough effect, not every such curve was filed as active;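 further: ME-180 cervical cancer cells given 40 pM IL-6 alongside compound; SIE-controlled beta-lactamase reporter measured as 460/530 nm FRET emission ratio; on the % scale 0 is the no-effect control and ±100 the full control effect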). Conditions: ME-180 (cervical carcinoma) SIE beta-lactamase reporter, IL-6 stimulated, 5 h; at 7.69 µM (top of the series) unless noted. The procedure, abridged: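 Overnight-plated ME-180 cells bearing a STAT Inducible Element beta-lactamase reporter; 5 h co-exposure to compound and 40 pM IL-6; values normalized to 300 pM IL-6 and 125 nM JAK inhibitor controls.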

The target in assay [6] is Glucocorticoid receptor (Homo sapiens) (UniProt P04150). The experiment in a line: GR-GFP Redistribution (AID 450;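 active means compounds whose dose series gives a full or clear partial fitted curve of increased nuclear translocation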; further: potency means the concentration at half of the fitted maximal effect). The settings on record: U2OS GR-GFP nuclear translocation, laser cytometry, 2 h.
Sequence of Glucocorticoid receptor (Homo sapiens) (P04150 whole entry, looked up, the tested form may be a part): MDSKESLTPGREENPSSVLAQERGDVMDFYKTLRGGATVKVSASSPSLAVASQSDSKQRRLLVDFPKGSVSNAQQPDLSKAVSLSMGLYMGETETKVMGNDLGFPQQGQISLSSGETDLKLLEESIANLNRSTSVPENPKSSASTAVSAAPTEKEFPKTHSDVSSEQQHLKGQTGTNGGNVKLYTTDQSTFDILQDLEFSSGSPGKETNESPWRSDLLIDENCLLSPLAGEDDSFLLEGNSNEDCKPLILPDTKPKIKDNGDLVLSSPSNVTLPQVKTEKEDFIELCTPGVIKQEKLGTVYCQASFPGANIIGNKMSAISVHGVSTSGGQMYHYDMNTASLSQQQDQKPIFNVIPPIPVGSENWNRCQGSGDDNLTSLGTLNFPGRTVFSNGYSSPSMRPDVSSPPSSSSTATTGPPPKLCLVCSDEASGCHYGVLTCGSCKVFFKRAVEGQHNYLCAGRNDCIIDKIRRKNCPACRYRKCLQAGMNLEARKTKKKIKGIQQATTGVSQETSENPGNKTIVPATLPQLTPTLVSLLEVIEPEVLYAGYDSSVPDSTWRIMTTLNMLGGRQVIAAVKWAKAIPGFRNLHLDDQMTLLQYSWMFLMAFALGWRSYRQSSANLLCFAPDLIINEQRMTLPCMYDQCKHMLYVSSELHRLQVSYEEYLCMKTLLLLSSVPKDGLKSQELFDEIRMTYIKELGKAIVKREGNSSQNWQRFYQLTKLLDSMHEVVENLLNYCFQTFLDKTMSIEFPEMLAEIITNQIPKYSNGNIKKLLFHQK
Assay [7] has the same target. The experiment in a line: GR-EFC Redistribution (AID 451; calls by dose curve; further: potency means the concentration at half of the fitted maximal effect). Conditions: CHO-K1 GR-EFC translocation, beta-gal luminescence, 2 h. Put shortly: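 Translocation of GR-ED fusion to nuclear EA restores b-gal, read by luminescence after 1 h room-temperature detection. Engineered CHO-K1 biosensor cells, 1,000/well, exposed 2 h at 37 C to titrations up to 46 uM final.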
For assay [8], the target named is Mitogen-activated protein kinase 10 (Mus musculus) (UniProt Q61831). In words: JNK3 AlphaScreen Assay (AID 530; active means well fitted curve in either direction with a large enough effect, not every such curve was filed as active;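 further: kinase came from lysate of stimulated human HepG2 cells; signal reports phosphorylation of biotinylated GST-cJun 1-79 at Ser73 with 10 µM ATP; on the % scale 0 is the no-effect control and ±100 the full control effect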). Conditions: JNK3 lysate, c-Jun phosphorylation; series mostly up to 57.1 µM. The procedure, abridged: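 qHTS titrations with 15 min compound pre-incubation before adding ATP (10 uM final). Read-out: AlphaScreen of Ser73-phosphorylated biotin-GST-cJun using HepG2 lysate JNK3 activated by IL-1β and TNFα.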
Background: In Alpha technology, singlet oxygen from a donor bead excites a nearby acceptor bead.

Assay [9] has as its target Cytochrome P450 3A4 (Homo sapiens) (UniProt P08684). The experiment in a line: qHTS Assay for Inhibitors and Substrates of Cytochrome P450 3A4 (AID 884). Further: potency means the concentration at half of the fitted maximal effect; nearly all actives have a fitted effect of over 50% in size. Conditions: recombinant CYP3A4, Luciferin-PPXE luminescence; series mostly up to 57.1 µM. The procedure, abridged: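 Luminescent readout of luciferin produced by CYP3A4 (20 nM) dealkylation of Luciferin-PPXE, 25 uM (its KM). NADPH-driven reaction ran 60 min at RT after 10 min compound preincubation; data scaled to 57 uM ketoconazole as 100% inhibition.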
A general note: qHTS replaces the single test concentration by a dilution series.

Assay [10] shares this target. The experiment in a line: qHTS Assay for Activators of Cytochrome P450 3A4 (AID 885). Further: nearly all actives have a fitted effect of over 65% in size. The settings on record: recombinant CYP3A4, Luciferin-PPXE luminescence, 60 min; series mostly up to 57.1 µM. The procedure, abridged: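 Using 20nM recombinant human CYP3A4 in potassium phosphate (200mM), substrate Luciferin-PPXE at 25uM, luminescent luciferin detection followed a 60-min RT NADPH reaction; data scaled to 57 uM ketoconazole.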

Assay [11] deals with Dual specificity protein kinase CLK4 (Homo sapiens) (UniProt Q9HAZ1). In words: qHTS Assay for Inhibitors of CDC-like Kinase 4 (Kinase-Glo Assay) (AID 1770). Further: nearly all actives have a fitted effect of over 65% in size. Further: potency means the concentration at half of the fitted maximal effect. The settings on record: recombinant Clk4, Kinase-Glo ATP depletion luminescence; series mostly up to 66.7 µM. The procedure, abridged: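 Readout: Kinase-Glo luminescence from ATP left after a 4.5 h room-temperature reaction of 25 nM Clk4 with 100 uM RS peptide and 1 uM ATP (final). Buffer: 25 mM Tris pH 7.5, 10 mM MgCl2.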
Sequence of Dual specificity protein kinase CLK4 (Homo sapiens) (Q9HAZ1 whole entry, looked up): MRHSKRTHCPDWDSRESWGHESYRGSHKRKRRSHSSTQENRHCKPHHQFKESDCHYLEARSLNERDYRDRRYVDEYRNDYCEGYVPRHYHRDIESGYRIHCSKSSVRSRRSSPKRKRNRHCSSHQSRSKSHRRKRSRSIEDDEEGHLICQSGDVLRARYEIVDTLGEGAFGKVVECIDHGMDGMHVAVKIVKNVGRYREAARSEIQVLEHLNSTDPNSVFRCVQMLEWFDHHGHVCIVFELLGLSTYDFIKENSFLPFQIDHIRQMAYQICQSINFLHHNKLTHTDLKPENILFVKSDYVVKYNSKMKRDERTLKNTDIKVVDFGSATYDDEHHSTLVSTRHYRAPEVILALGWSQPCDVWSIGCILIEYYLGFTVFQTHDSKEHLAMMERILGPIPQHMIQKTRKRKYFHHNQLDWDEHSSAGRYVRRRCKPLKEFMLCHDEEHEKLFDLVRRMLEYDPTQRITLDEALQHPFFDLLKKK

Assay [12] shares this target. The experiment in a line: qHTS Assay for Inhibitors of CDC-like Kinase 4 (ADP-FP Assay) (AID 1795).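 Further: recombinant human CLK4 phosphorylating RS repeat peptide at 1 µM ATP; on the % scale 0 is the no-effect control and ±100 the full control effect; nearly all actives have a fitted effect of over 60% in size.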 Conditions: Transcreener ADP fluorescence polarization; series mostly up to 50 µM. Put shortly: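 FP readout: Orange Transcreener ADP2 tracer (4 nM) plus ADP antibody, read after 30 min at room temperature. Kinase step: 6.25 nM Clk4, 100 uM RS peptide, 1 uM ATP, pH 7.5, 1 h.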

Assay [13] in a line: Primary qHTS for small molecule stabilizers of the endoplasmic reticulum resident proteome: Secreted ER Calcium Modulated Protein (SERCaMP) assay (AID 1508630). Further: on the % scale 0 is the no-effect control and ±100 the full control effect. Conditions: SH-SY5Y GLuc-SERCaMP (Gaussia luciferase released on ER calcium loss) secretion, thapsigargin, luminescence; series mostly up to 38.4 µM. Put shortly: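 The SH-SY5Y reporter protocol was run at 3 concentrations up to 38.3 uM (primary) or 11 concentrations (follow-up): 16 h compound, 100 nM thapsigargin for 4 h, then extracellular luciferase luminescence.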

The target in assay [14] is Cytochrome P450 2C19 (Homo sapiens) (UniProt P33261). In words: qHTS Assay for Inhibitors and Substrates of Cytochrome P450 2C19 (AID 899). Further: potency means the concentration at half of the fitted maximal effect; nearly all actives have a fitted effect of over 60% in size. Conditions: recombinant CYP2C19, luciferin-H EGE luminescence; series mostly up to 57.1 µM. The procedure, abridged: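 5nM enzyme + 10uM Luciferin-H EGE (=KM), 50mM KPO4; cpd pin-transferred, 10 min 37C; NADPH regen, 60 min 37C; stopped w/ luciferin detection reagent, 20 min; luminescence. Normalized to 57uM ketoconazole (AC100).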
Sequence of Cytochrome P450 2C19 (Homo sapiens) (P33261 whole entry, looked up): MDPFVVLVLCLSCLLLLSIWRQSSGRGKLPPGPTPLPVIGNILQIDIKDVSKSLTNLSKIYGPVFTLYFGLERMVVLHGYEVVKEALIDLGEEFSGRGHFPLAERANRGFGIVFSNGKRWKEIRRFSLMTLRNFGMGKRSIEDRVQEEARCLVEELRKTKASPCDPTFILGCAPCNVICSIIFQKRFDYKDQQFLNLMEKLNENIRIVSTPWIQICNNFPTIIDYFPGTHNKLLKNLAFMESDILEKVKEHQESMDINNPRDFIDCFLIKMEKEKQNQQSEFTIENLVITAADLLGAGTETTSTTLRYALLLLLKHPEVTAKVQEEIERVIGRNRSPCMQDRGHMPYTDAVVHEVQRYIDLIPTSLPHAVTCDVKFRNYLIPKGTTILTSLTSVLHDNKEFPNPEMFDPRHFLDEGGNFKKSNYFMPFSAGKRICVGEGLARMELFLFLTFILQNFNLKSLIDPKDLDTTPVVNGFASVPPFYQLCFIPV

Assay [15] deals with Ubiquitin carboxyl-terminal hydrolase 1 (Homo sapiens) (UniProt O94782). In words: Inhibitors of USP1/UAF1: Pilot qHTS (AID 504865). Further: nearly all actives have a fitted effect of over 35% in size. Further: potency means the concentration at half of the fitted maximal effect. The settings on record: purified USP1/UAF1, Ub-rhodamine cleavage fluorescence; series mostly up to 54.9 µM. Put shortly: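 1nM USP1/UAF1 + cpd, 15 min RT; start w/ Ub-Rho 150nM final; kinetic FL 480/540 nm, 6 reads q60 s. Buffer 50mM HEPES pH 7.8, 0.5mM EDTA, 1mM TCEP, 0.01% Tween-20, 0.1 mg/ml BSA.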
Sequence of Ubiquitin carboxyl-terminal hydrolase 1 (Homo sapiens) (O94782 whole entry, looked up): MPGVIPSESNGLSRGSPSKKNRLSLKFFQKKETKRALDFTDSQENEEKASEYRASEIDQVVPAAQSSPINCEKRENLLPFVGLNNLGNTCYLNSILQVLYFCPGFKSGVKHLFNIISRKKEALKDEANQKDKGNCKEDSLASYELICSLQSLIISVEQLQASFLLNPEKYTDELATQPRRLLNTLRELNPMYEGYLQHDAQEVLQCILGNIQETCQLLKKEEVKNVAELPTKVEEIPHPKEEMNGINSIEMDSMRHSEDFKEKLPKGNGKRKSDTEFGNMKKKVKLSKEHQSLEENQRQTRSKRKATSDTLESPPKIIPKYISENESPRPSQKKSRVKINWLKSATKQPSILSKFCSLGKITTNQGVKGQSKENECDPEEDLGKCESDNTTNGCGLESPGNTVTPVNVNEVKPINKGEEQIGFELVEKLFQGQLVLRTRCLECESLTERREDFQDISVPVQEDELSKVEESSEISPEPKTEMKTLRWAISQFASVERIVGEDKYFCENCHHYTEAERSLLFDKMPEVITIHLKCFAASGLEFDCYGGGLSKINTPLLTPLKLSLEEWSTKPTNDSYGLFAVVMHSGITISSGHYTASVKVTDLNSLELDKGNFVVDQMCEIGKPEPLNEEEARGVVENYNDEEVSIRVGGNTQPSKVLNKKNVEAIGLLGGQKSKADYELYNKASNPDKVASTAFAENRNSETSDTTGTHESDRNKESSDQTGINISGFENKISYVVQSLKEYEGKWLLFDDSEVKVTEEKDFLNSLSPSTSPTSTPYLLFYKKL

For assay [16], the target named is 3',5'-cyclic-AMP phosphodiesterase 4B (Homo sapiens) (UniProt Q07343). In words: qHTS Assay for Inhibitors of PDE-IV (AID 607; active means well fitted activation curve with a large enough effect in the main read-out, with a control signal flat, not every such curve was filed as active; further: % of control where 0% means no effect). The settings on record: HEK293 ACTOne CNG channel cells, membrane potential fluorescence; series mostly up to 22.9 µM. The procedure, abridged:
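Live HEK293 cells with a modified cyclic nucleotide-gated (CNG) channel report intracellular cAMP via membrane-potential dye fluorescence (ex 535/em 590 nm). Endogenous PDE-IV was targeted. Compounds were tested at up to 22.9 uM final; RO 20-1724 100 uM served as control.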

Sequence of Cytochrome P450 3A4 (Homo sapiens) (P08684 whole entry, looked up): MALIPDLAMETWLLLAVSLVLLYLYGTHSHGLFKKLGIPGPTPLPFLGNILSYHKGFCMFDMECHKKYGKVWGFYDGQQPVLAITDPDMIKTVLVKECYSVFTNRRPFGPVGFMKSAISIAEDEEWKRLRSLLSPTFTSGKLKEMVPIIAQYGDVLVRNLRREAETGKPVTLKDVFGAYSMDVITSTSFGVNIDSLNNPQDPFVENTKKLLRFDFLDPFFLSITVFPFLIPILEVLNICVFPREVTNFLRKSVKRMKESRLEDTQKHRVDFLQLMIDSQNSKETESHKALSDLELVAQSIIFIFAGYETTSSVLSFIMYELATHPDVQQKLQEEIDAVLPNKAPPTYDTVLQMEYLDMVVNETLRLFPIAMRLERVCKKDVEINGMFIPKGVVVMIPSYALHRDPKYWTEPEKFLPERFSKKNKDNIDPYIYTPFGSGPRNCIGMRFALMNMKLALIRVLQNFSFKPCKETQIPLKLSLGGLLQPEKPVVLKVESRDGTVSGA
Sequence of 3',5'-cyclic-AMP phosphodiesterase 4B (Homo sapiens) (Q07343 whole entry, looked up): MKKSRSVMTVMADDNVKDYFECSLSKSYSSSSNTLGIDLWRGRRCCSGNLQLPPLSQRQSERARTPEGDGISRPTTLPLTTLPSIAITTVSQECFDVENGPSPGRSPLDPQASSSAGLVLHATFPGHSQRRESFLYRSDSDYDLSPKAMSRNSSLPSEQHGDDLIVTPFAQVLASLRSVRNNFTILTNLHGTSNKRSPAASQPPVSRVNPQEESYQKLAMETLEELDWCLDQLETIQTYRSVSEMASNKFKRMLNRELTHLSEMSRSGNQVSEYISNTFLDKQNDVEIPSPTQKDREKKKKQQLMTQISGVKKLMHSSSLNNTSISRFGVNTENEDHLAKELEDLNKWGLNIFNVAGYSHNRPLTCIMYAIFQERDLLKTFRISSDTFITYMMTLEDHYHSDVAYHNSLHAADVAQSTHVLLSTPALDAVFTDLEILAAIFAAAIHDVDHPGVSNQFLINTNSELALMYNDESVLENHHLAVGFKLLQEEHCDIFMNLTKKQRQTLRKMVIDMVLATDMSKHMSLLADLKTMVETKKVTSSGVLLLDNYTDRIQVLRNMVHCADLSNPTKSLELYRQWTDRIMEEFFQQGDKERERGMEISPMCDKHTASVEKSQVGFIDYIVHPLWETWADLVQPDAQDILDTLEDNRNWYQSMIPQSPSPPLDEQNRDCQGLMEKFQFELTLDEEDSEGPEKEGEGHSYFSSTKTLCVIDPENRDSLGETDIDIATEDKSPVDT

Regarding `N#Cc1cccc(-c2nc(NCc3cccs3)c3ccccc3n2)c1`, the Potency in [1] is above 11.4 µM; in assay [3], 0.316 µM (active); in [6], above 46 µM; in assay [7], above 46 µM; in assay [9] it was 3.98 µM (active). Also, the activity change, negative = inhibition in assay [2] was -7.71%; in assay [4], -16.7%. Moreover, the activity, negative = inhibition in [5] is -29.9%. The Potency entry in assay [8], in [10], in assay [11] and in assay [12] was “inactive” in each case. The result in assay [13] was inactive.
Consider `CN(C)c1ccc(-c2cncnc2Nc2ccccc2)cc1`, for which the Potency in [1] was above 11.4 µM; in [3] it was 0.398 µM (active); in assay [6], above 46 µM; in assay [7], above 46 µM; in [9], 0.631 µM (active); in assay [14], 0.316 µM (active). Also, the Potency in assay [11] is 22.4 µM (active). Moreover, the activity change, negative = inhibition in assay [2] is -29.4%; in [4] it was -2.66%. In addition, the activity, negative = inhibition in [5] was -12%. Further, the Potency result in [10], in assay [12] and in assay [15] was “inactive” in each case. In addition, in [13], the outcome was inactive.
In the case of `COc1ccc(CNc2nc(-c3cccc(C#N)c3)nc3ccccc23)c(OC)c1`, the Potency in assay [1] was above 11.4 µM; in [3] it was 2.51 µM (active); in assay [6], above 46 µM; in assay [7], above 46 µM; in assay [9] it was 2.51 µM (active). In assay [2], the activity change, negative = inhibition was -19.2%. In assay [5], the activity, negative = inhibition is -10.1%. The Potency entry in [8], in assay [10], in assay [11], in [12] and in assay [15] was “inactive” in each case. Besides, the outcome in [13] was inactive.
As for `Cc1cnc(CNc2cc(-c3ccccc3CN(C)C)ncn2)cn1`, the figures for the Potency in assay [1], in [6] and in assay [7] were above 11.4 µM, above 46 µM and above 46 µM, respectively. Besides, the activity change, negative = inhibition was 17.7% in assay [2] and -9.03% in [4]. Moreover, the activity, negative = inhibition in [5] is 7.96%. Also, the Potency result in assay [8], in assay [16], in assay [11], in assay [12] and in assay [15] was “inactive” each time. The result in assay [13] was inactive.
With `CN(C)C(=O)c1ccc(-c2nccc(NCc3cccs3)n2)cc1`, the Potency in assay [1] is above 11.4 µM; in assay [3], 15.8 µM (active); in [7] it was above 46 µM. For the same compound, the activity change, negative = inhibition in assay [2] is -0.866%; in assay [4], 3.58%. Moreover, the activity, negative = inhibition in assay [5] is -7.66%. Besides, the Potency result in assay [8], in [16], in assay [10], in assay [11], in assay [12] and in [15] was “inactive” each time. Further, the outcome in [13] was inactive.
As to `COc1ccc(Oc2ncc3nc(-c4ccc(F)cc4)c(=O)n(Cc4cccs4)c3n2)cc1`, the Potency in assay [1] is above 11.4 µM; in assay [3], 5.01 µM (active); in [6], above 9.22 µM; in [7], above 46 µM. Further, the activity change, negative = inhibition in assay [4] was -29.2%. Further, the activity, negative = inhibition in assay [5] is -8.36%. Moreover, the Potency entry in assay [8], in [16], in assay [10], in assay [11], in assay [12] and in [15] was “inactive” in each case. Besides, in assay [13], the result was inactive.
Consider `Cc1noc(C)c1-c1nc(NCc2ccccc2)c2ccccc2n1`, for which the Potency in assay [1] is above 11.4 µM; in [6] it was above 46 µM; in [7], above 46 µM; in assay [15], 6.31 µM (active). Further, the activity change, negative = inhibition in [2] was -3.06%. For the same compound, the activity, negative = inhibition in assay [5] is -4.57%. Moreover, the Potency result in assay [8], in [11] and in assay [12] was “inactive” throughout. For the same compound, in [13], the outcome was inactive.
